Bioassay records deposited in PubChem by National Center for Advancing Translational Sciences (NCATS).
Compounds with a hit are over-represented: about 21% of the library has one in this group of screens.
Pf growth 96h: Primary qHTS for delayed death inhibitors of the malarial parasite plastid, 96 hour incubation; P. falciparum luciferase reporter growth, 96 h; Potency, µM (series often up to 28.7 µM), for the others: at the highest dose activity change, negative = inhibition, usual class: inhibitors; 6.9% of 320,000 active; AID 504834, 2011; note: potency is the fitted concentration of half-maximal effect; % is set by controls: 0 for no effect and ±100 for the full control effect
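Luminescence readout: decreased luciferase signal marks inhibited growth of reporter-expressing P. falciparum in infected red cells (2% hematocrit, 0.05% parasitemia final), exposed to compound two generations (96 h, 37 C, 5% CO2).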
Pf growth 48h: Primary qHTS for delayed death inhibitors of the malarial parasite plastid, 48 hour incubation | Potency, µM (top dose mostly 28.7 µM), without a hit: top-dose activity change, negative = inhibition, hits mostly inhibitors | 5.9% of 310,000 active | P. falciparum luciferase growth in erythrocytes, 48 h; note: potency is the fitted concentration of half-maximal effect; % is set by controls: 0 for no effect and ±100 for the full control effect
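Compounds are pin-transferred into medium, infected erythrocytes (2% hematocrit, 0.1% parasitemia final) are added, and plates sit one parasite generation at 37 C in 5% CO2. Detection reagent is then added and luminescence measured.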
SARS PLpro yeast: qHTS of Yeast-based Assay for SARS-CoV PLP; S. cerevisiae expressing SARS-CoV PLpro, growth rescue; Potency, µM (highest dose often 32.9 µM), inactives show at the top dose activity, positive = growth rescue, most hits filed as activators; 0.19% of 330,000 active; AID 485353, 2010; calls by dose curve; note: potency is the fitted concentration of half-maximal effect; 0% is about no effect; nearly all actives have a fitted effect of over 55% in size
CHX counter: Cycloheximide Counterscreen for Small Molecule Inhibitors of Shiga Toxin; AID 2314, 2010; max response, %; 12% of 300,000 active; cell reporter, cycloheximide protein synthesis inhibition counterscreen; in the data active = max response mostly above about 13%, no sharp cut-off; inactive = mostly below about 14%; note: read at 38.3 µM for the half of the compounds with a filed dose; 0% is about no effect
Shiga toxin inh: A qHTS for Small Molecule Inhibitors of Shiga Toxin; Vero cells, Shiga toxin protein synthesis inhibition reporter; inhibition, % at 38.7 µM; 9.2% of 290,000 active; AID 2315, 2010; in the data active = inhibition mostly above about 28%, no sharp cut-off; inactive = mostly below about 43%; note: 0% is about no effect
NS1 inh: qHTS Assay for Inhibitors of Influenza NS1 Protein Function; Potency, µM (series often up to 46.1 µM), without a hit: at the top dose activity, positive = more growth; 0.4% of 270,000 active; AID 2326, 2010; calls by dose curve; note: potency is the fitted concentration of half-maximal effect; actives are rising curves; nearly all actives have a fitted effect of over 50% in size
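S. cerevisiae expressing influenza A NS1, grown in glucose, washed, then diluted 1:100 into pH 6.0 -URA galactose medium with 23 nl compound. Growth recovery read as OD600; NS1-free strain serves as control.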
Numbers without * were called inactive; ? = inconclusive; nt = no result given; [ ] = remark or other dose. Unless noted, calls come from the whole dose curve; as a rule, active = well fitted inhibition curve with a large enough effect; inconclusive = small, poorly fitted or top-dose-only effect, or another doubt; inactive = no such curve, though single readings can be large or run the other way.

SMILES	Pf growth 96h	Pf growth 48h	SARS PLpro yeast	CHX counter	Shiga toxin inh	NS1 inh
Cc1ccc(S(=O)(=O)N2CCN(C(=O)COC(=O)c3oc4ccccc4c3C)CC2)cc1	-23%	3%	2%	nt	nt	nt
Cc1ccc(/C(O)=C2/C(=O)C(=O)OC2c2ccc(Cl)cc2)cc1 (stereo not given)	72%	-2%	?	24*	20	22%
COC(=O)c1ccc(NC(=O)Nc2ccc(F)cc2F)cc1	8%	246%	-1%	37*	143*	0%
CCCc1cc(=O)oc2cc(C)cc(OCC(=O)Nc3ccc(S(N)(=O)=O)cc3)c12	?	?	16%	-3	-7	10%
Cc1ccc(C(C(=O)NC2CCCCC2)N(Cc2ccco2)C(=O)C2COc3ccccc3O2)o1 (stereo not given)	nt	7.4µM*	-1%	3	15	11%
CCOc1ccc(N(C(C)C(=O)N2CCCCCC2)S(C)(=O)=O)cc1 (stereo not given)	-25%	?	?	-3	-6	0%
CCN1C(=O)[C@@H]2[C@@H](c3ccc(-c4ccc5c(c4)OCO5)cc3)N3CCCC[C@@]3(C(=O)OC)[C@@H]2C1=O	13µM*	?	-8%	nt	nt	nt
COc1ccc(CCN(C)CC(O)c2ccccc2)cc1OC (stereo not given)	-15%	-1%	-10%	17	7	nt
COC(=O)c1ccc(/C=C/C(=O)c2ccc(OC)c(OC)c2)cc1	?	10µM*	-17%	13	22	-18%
Cc1nc(=O)c(-c2ccccc2)c(C)n1-c1cccc(/C=C/C(=O)O)c1	-12%	nt	1%	-2	-1	1%
O=C(CCN1C(=O)C2C3C=CC(C3)C2C1=O)NCCc1ccccc1 (stereo not given)	?	29%	-7%	9.7*	19	-5%
COc1ccc(C(=O)NNC(=O)C2(C)CC2(Br)Br)cc1 (stereo not given)	4%	30%	-4%	26*	35*	-8%
COc1ccc(-n2nc(C(=O)NCC(=O)N3CCOCC3)c3ccccc3c2=O)c(OC)c1	-2%	10%	-1%	3	16	2%
O=C(NC1CCCCC1)C(c1ccncc1)N(Cc1ccc2c(c1)OCO2)C(=O)C(F)(F)F (stereo not given)	2.1µM*	9.3µM*	-7%	-2	-3	-9%
O=C(CC(c1ccccc1)c1cc(Br)ccc1O)N1CCCC1 (stereo not given)	16%	?	0%	4	3	-8%
O=C(NC1CCCCCC1)C(=O)NC1CCCC1	22%	12%	-10%	8	25	12%
Cc1ccc(S(=O)(=O)N2CCCOC2CNC(=O)C(=O)NC2CCCCC2)cc1 (stereo not given)	1%	-9%	0%	3	4	nt
C=C(C)C1Cc2nc(N)nc(C)c2C1 (stereo not given)	1%	50%	10%	-2	-16	-7%
O=[N+]([O-])c1cccc(N=Cc2sc3ccccc3c2O)c1	0%	8%	1%	38*	86*	-4%
CCOCc1c(C(=O)OCC(=O)Nc2ccc(C)c(S(=O)(=O)N(C)C)c2)oc2ccccc12	14%	-1%	-30%	-1	-20	-3%
COc1ccc(-c2oc3ncnc(NCCCN4CCOCC4)c3c2-c2ccc(OC)cc2)cc1	82%	5.2µM*	4%	2	-4	-46%
CCn1c(=O)cc(C(F)(F)F)[nH]c1=S	28%	?	0%	-1	-4	nt
CCC1SC(=Nc2cccc(C)c2)NC1=O (stereo not given)	10µM*	19%	1%	4	-7	-2%
Cc1cc(C)c(O)c(N)c1	2.3µM*	?	-5%	-2	-4	-6%
N=c1oc2ccccc2cc1-c1nc(-c2ccc(Cl)cc2)cs1	39%	3%	7%	-1	8	10%
COCC1CCCCN1C(=O)c1ccc2oc(CCc3ccccc3)nc2c1 (stereo not given)	?	26%	0%	37*	94*	-9%
O=C(Nc1ccc(F)cc1F)NC1CC1	26%	25%	-2%	-2	-10	nt
O=c1oc(Nc2cccc(Cl)c2)nc2ccccc12	11%	57%	2%	36*	47*	2%
